These results are taken from PubChem BioAssay (NCI).

“And” between values parts separate entries of the source, which are not always exact repeats. Equal entries are not always repeated. This is part of a sample that, as a whole, favours compounds with a hit. Of some 83,000 tested, about 20% had one in any assay.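 Plates (96-well) were seeded with cells, treated with compound at one concentration, and incubated for 48 hours before percent growth was determined.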 Unmarked numbers belong to inactive results. The source made the active and inactive calls.

For one assay, the system named is OVCAR-3 ovarian. Kind of assay: NCI-60 one-dose screen, 48 h (100 = growth as untreated, 0 = no growth, -100 = all killed). As to conditions: 1 µM. As to the method: Growth inhibition of the OVCAR-3 human tumor cell line is measured as a screen for anti-cancer activity. Cells are grown in 96 well plates and exposed to the test compound for 48 hours. Compounds are tested at a single concentration, which is 10^-5 M for most compounds. The reported endpoint is percent growth (GI% or GIPRCNT), where numbers from 0 - 100% represent growth inhibition, and numbers from -100% - 0 represent cell death. For example, a value of 40 represents 60% growth inhibition. A value of 0 means no net growth occurred over the course of the experiment. A value of -40 indicates 40% of cells at the beginning of the experiment died by the end of the experiment. A value of -100 means all cells are dead at the end of the experiment.
NCI-60 Human Tumor Cell Lines Screen was performed using the standard one-dose NCI protocol, which is described in more detail at https://dtp.cancer.gov/discovery_development/nci-60/default.htm.
Compounds with GIPRCNT values below 10 were considered active. Activity score was based on GIPRCNT using the following formula: […]
Score is 0 for GIPRCNT values of 100 or above, 50 for GIPRCNT values of 0, and 100 for GIPRCNT values of -100.
As for `CC/C(=C(\c1ccc(O)cc1)c1ccc(OCCN(C)C(=O)COCCNC(=O)Cc2ccc3c(c2)CN([C@@H]2CCC(=O)NC2=O)C3=O)cc1)c1ccccc1`, the growth is 85.9%.
For the compound `CC/C(=C(\c1ccc(O)cc1)c1ccc(OCCN(C)C(=O)CCOCCNC(=O)c2ccc3c(c2)CN([C@@H]2CCC(=O)NC2=O)C3=O)cc1)c1ccccc1`, the growth was 93.7%.
Consider `CC/C(=C(/c1ccc(O)cc1)c1ccc(OCCN(C)C(=O)COCCOCCNC(=O)Cc2ccc3c(c2)CN([C@@H]2CCC(=O)NC2=O)C3=O)cc1)c1ccccc1`, for which the growth is 95.6%.
On the same count and under the same terms, under `CC/C(=C(\c1ccc(O)cc1)c1ccc(OCCNC)cc1)c1ccccc1` stands 115%.

Staying with this assay, now noted: 10 µM.
In the case of `CC/C(=C(\c1ccc(O)cc1)c1ccc(OCCN(C)C(=O)COCCNC(=O)Cc2ccc3c(c2)CN([C@@H]2CCC(=O)NC2=O)C3=O)cc1)c1ccccc1`, the growth was 54.8%.
In the case of `CC/C(=C(\c1ccc(O)cc1)c1ccc(OCCN(C)C(=O)CCOCCNC(=O)c2ccc3c(c2)CN([C@@H]2CCC(=O)NC2=O)C3=O)cc1)c1ccccc1`, the growth is 105%.
Regarding `CC/C(=C(/c1ccc(O)cc1)c1ccc(OCCN(C)C(=O)COCCOCCNC(=O)Cc2ccc3c(c2)CN([C@@H]2CCC(=O)NC2=O)C3=O)cc1)c1ccccc1`, the growth was 61.3%.
`CC/C(=C(\c1ccc(O)cc1)c1ccc(OCCNC)cc1)c1ccccc1`: the growth was 85.4%.

The assay is the same for the next values; noted with them: 10 µM unless noted.
Turning to `CC[C@]12C=CCN3CC[C@@]4(c5ccc(OC)cc5N(C)[C@H]4[C@@](O)(C(=O)OC)[C@@H]1OC(=O)CCCC[P+](c1ccc(F)cc1)(c1ccc(F)cc1)c1ccc(F)cc1)[C@@H]32`, the growth is 12.6%.
Take `COc1ccccc1Nc1nnc(-c2c[nH]c3ccccc23)o1`: the growth was 12.9%.
For `O=C(Nc1ccc(Cl)c(C(F)(F)F)c1)N1CCN(c2cc(-c3cn(-c4ccccc4)nc3-c3cccc(O)c3)ccn2)CC1`, the growth was 13.5%.
For `O=C(OCCOCCO)N(c1cccc(Br)c1)c1nc(SCCN2CCOCC2)nc2c1cnn2CC(Cl)c1ccc(Br)cc1` (stereo not given), the growth was 20%.
Turning to `COc1cc2cc(C(=O)N3C[C@@H](CCl)c4c3cc(OC(=O)N(CCC(=O)N3CCN(C)CC3)C3CCCCC3)c3ccccc43)[nH]c2c(OC)c1OC`, the growth was -65.3% (active).
As to `CCOc1ccc(-c2cc(-c3cc(C(C)C)c(O)cc3C)nn2-c2ccc(S(N)(=O)=O)cc2)cc1`, the growth is 36.2%.
Regarding `CC1CCc2c(sc3nc(SCC(=O)c4cccc(Br)c4)n(-c4ccccc4)c(=O)c23)C1` (stereo not given), the growth was 55.7%.
With `Cn1cc(-c2cc(N)n3nc(-c4c[nH]c5ccccc45)cc3n2)c2ccccc21`, the growth was -79.4% (active).
In the case of `Cc1cc(=O)oc2cc(OCC(O)CNN3C(=O)c4cccc5c(N6CCN(C)CC6)ccc(c45)C3=O)ccc12` (stereo not given), the growth was 103%.
For the compound `Cc1oc(-c2ccccc2)nc1CN[C@@H]1C[C@@H]2C[C@H]([C@H]1C)C2(C)C`, the growth is 84.4%.
For `O=Cc1cncc(-c2ccc3ncnc(N4CCc5cc(F)c(Cl)cc54)c3c2)c1`, the growth was 25.2%.
Take `Cc1cccc(NCC(=O)N2CCN(c3ncnc4c3cnn4-c3ccccc3)CC2)c1`: the growth is 94%.
Still for that read-out and setting: the figure for `O=c1[nH]c2ccccc2cc1CSc1ccccc1Nc1nccc(-c2ccc3c(c2)OCO3)n1` is 83.9%.
On to `S=C(Nc1ccccc1)Nc1ccc(OCc2nc3ccc(Cl)cc3[nH]2)cc1`, for which the growth is 84.9%.
As for `CCN(C(=O)CN1C(=O)/C(=C/c2ccco2)SC1=S)C1CCS(=O)(=O)C1` (stereo not given), the growth was 103%.
With `OC(c1ccccc1)(c1ccccc1)C1CCN(c2ccc3nnc(Cl)n3n2)CC1`, the growth is 42.2%.
On to `O=C(c1ccc(O)cc1)C1[C@H](c2ccc(Cl)cc2)[C@@H](c2ccccc2)NC12C(=O)Nc1ccc(Br)cc12` (stereo not given in full), for which the growth was 2.42% (active).
On the same count and under the same terms, the figure for `CCC1(OC(=O)c2ccccc2SSCCOC(=O)CCCCC2SCC3NC(=O)NC32)C(=O)OCc2c1cc1n(c2=O)Cc2cc3ccccc3nc2-1` (stereo not given) is 72.7%.
Regarding `O=C(CSc1nc2sc3c(c2c(=O)n1-c1ccc(Cl)cc1)CCCC3)NNC(=O)c1ccc(F)cc1`, the growth was 119%.
For `CC(=O)Nc1cccc(-n2c(COc3ccc(Br)cc3)nc3ccccc32)c1`, the growth was 96.9% and 97.7%.
With `CN(C)C(=O)c1cc(-c2ccc3ncnc(N4CCc5cc(F)c(Cl)cc54)c3c2)cnc1N`, the growth was -58.1% (active).
Take `COc1ccc2ccccc2c1/C=C1\SC(=Nc2ccc(O)cc2)NC1=O`: the growth is 35.5%.
Take `O=C1CCC(N2C(=O)c3cccc(NCCOCCOCCOCCC(=O)NCCCC(=O)NC(c4ccc5c(c4)OCO5)c4cc(Cl)c5cccnc5c4O)c3C2=O)C(=O)C1` (stereo not given): the growth was 10.9%.
Regarding `CCc1ccccc1NC(=O)N/C(N)=N/c1nc2ccccc2s1`, the growth was -30.2% (active).
With `O=S(=O)(c1nc(-c2ccc(Br)cc2)oc1-c1ccc(Cl)cc1)N1CCCC(O)C1` (stereo not given), the growth was 63.1%.
Same read-out and setting: the figure for `CCOC(=O)/C(F)=C/C1CC1C(c1ccccc1)c1ccccc1` (stereo not given) is 103%.
As to `Cc1cnc2ccc(Oc3ccccc3-c3ccccc3)nn12`, the growth was 120%.
Regarding `COc1c(B(O)O)cc(F)cc1-c1nc2c(F)cc3[nH]ncc3c2c2c1CCCC2`, the growth was 18.6%.
In the case of `COc1ccc2[nH]c(=O)c(CSc3ccccc3Nc3nccc(-c4ccc(Cl)cc4)n3)cc2c1`, the growth is 39.8%.
Regarding `COc1ccc([C@H]2C(C(=O)c3ccc(Cl)cc3)C3(N[C@@H]2c2ccccc2)C(=O)Nc2ccccc23)cc1` (stereo not given in full), the growth is 27.4%.
Turning to `COc1ccc(N=Nc2c(N)nn3c(-c4ccc5c(c4)C=S=C5)ccnc23)cc1`, the growth was 48.4%.
For the compound `Cc1ccc(C(=O)Nc2cc(-n3ccnc3C)cc(C(F)(F)F)c2)cc1C#Cc1cnc2cccnn12`, the growth is 37.8%.
